According to PubChem BioAssay (NCATS):
Records with an inconclusive call do not appear. The source made the active and inactive calls. Unless noted, calls follow the shape of the dose curve; as a rule, active = well fitted curve in the direction sought with a large enough effect; inconclusive = small, poorly fitted or top-dose-only effect, or another doubt; inactive = no such curve, though single readings can be large; an effect the other way counts as inactive or inconclusive.

Assays:
[1] = target: Lysosomal acid glucosylceramidase (Homo sapiens) (UniProt P04062); test: Glucocerebrosidase-p2 (AID 348; in the data active = potency below about 10 µM; also: potency is read from the fitted curve at half-maximal effect); conditions: purified GBA, blue fluorogenic substrate, 40 min
Chain of Lysosomal acid glucosylceramidase (Homo sapiens) (P04062 whole entry, looked up): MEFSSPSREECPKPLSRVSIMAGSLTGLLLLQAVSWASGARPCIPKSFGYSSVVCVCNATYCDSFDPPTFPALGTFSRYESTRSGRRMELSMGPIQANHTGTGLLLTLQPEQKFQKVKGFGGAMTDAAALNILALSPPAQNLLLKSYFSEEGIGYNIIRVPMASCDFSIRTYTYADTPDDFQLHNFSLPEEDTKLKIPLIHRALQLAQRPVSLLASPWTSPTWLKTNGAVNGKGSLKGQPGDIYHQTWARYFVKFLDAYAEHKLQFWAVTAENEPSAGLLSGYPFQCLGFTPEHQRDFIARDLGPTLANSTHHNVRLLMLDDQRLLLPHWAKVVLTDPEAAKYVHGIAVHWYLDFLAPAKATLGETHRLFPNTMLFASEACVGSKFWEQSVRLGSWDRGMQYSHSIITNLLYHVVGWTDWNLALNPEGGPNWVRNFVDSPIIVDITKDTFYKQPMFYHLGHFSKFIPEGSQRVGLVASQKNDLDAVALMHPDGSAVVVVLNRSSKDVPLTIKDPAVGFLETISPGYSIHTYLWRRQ
Summary of the method: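 Normal human glucocerebrosidase (0.2 nM) with blue fluorogenic substrate (80 uM final) in citrate/phosphate pH 5.9 with 10mM sodium taurocholate, 0.01% tween-20; 40 min RT, NaOH/glycine stop; fluorescence Ex 365/Em 440; AC50 from a titration from 0.6 nM upwards.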

[2] = AP1 Signaling Pathway (AID 357; active = well fitted curve in either direction with a large enough effect, not every such curve was filed as active;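 also: ME-180 reporter cells stimulated with EGF at its EC50 level; % is scaled to controls: 0 for no effect and ±100 for the full control effect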); conditions: ME-180 AP-1-bla reporter, EGF-induced, beta-lactamase ratio, 5 h; at 7.69 µM (top of the series) unless noted
Summary of the method: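 Modulation of EGF-driven AP-1 transcription was assessed with a beta-lactamase reporter in ME-180 cells. Compound and EC50 EGF were co-incubated 5 hours at 37 °C before 2.5-hour CCF4 loading at room temperature and dual-emission reading.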

[3] = target: Cytochrome P450 1A2 (Homo sapiens) (UniProt P05177); test: p450-cyp1a2 (AID 410; calls by dose curve; also: potency is read from the fitted curve at half-maximal effect); conditions: recombinant CYP1A2, luciferin-ME demethylation, luminescence; series mostly up to 57 µM
Chain of Cytochrome P450 1A2 (Homo sapiens) (P05177 whole entry, looked up): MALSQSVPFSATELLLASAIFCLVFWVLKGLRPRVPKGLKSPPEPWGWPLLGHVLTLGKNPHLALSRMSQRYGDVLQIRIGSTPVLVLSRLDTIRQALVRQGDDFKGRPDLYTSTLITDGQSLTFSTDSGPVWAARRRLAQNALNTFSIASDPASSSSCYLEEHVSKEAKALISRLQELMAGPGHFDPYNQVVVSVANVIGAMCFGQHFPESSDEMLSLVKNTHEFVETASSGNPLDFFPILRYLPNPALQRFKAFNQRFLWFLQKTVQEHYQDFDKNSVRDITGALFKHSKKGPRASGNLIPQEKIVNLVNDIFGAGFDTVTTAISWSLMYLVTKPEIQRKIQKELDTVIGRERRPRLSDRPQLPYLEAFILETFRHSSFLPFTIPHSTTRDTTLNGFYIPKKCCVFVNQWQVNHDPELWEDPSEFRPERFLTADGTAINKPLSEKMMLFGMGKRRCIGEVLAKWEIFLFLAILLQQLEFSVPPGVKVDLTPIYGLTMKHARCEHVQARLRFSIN
Summary of the method: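 O-Demethylation of luciferin 6' methyl ether by human CYP1A2 is monitored as luciferase luminescence. Substrate sits at Km (100uM); enzyme is 20nM. Values are scaled to 57 uM furafylline as maximal inhibition.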

[4] = NFAT Signaling Pathway (AID 444; active = well fitted curve in either direction with a large enough effect, not every such curve was filed as active;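 also: carbachol stimulus at about its EC50 of 1 µM final; % is scaled to controls: 0 for no effect and ±100 for the full control effect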); conditions: Jurkat NFAT-bla M1, carbachol, beta-lactamase ratio, 5 h; at 7.69 µM (top of the series) unless noted
Summary of the method: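 Jurkat cells with NFAT-driven β-lactamase reporter and co-expressed M1 receptor, stimulated with carbachol (final 1 uM, ~EC50), compound titration, 5 h at 37 °C. CCF4 loaded 1 h at RT; 460/530 nm ratio gave %activity and AC50.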

[5] = Stat Signaling Pathway (AID 446; active = well fitted curve in either direction with a large enough effect, not every such curve was filed as active;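 also: ME-180 cervical cancer cells given 40 pM IL-6 alongside compound; SIE-controlled beta-lactamase reporter measured as 460/530 nm FRET emission ratio; % is scaled to controls: 0 for no effect and ±100 for the full control effect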); conditions: ME-180 (cervical carcinoma) SIE beta-lactamase reporter, IL-6 stimulated, 5 h; at 7.69 µM (top of the series) unless noted
Summary of the method: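 Emission at 460 and 530 nm (excitation 405 nm) reports SIE-controlled beta-lactamase in ME-180 cells. Cells received compound with 40 pM IL-6 for 5 hrs at 37 C; data scaled between 300 pM IL-6 and 125 nM JAK-inhibitor controls.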

[6] = target: Glucocorticoid receptor (Homo sapiens) (UniProt P04150); test: GR-GFP Redistribution (AID 450;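 active = compounds whose dose series gives a full or clear partial fitted curve of increased nuclear translocation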; also: potency is read from the fitted curve at half-maximal effect); conditions: U2OS GR-GFP nuclear translocation, laser cytometry, 2 h
Chain of Glucocorticoid receptor (Homo sapiens) (P04150 whole entry, looked up, the tested form may be a part): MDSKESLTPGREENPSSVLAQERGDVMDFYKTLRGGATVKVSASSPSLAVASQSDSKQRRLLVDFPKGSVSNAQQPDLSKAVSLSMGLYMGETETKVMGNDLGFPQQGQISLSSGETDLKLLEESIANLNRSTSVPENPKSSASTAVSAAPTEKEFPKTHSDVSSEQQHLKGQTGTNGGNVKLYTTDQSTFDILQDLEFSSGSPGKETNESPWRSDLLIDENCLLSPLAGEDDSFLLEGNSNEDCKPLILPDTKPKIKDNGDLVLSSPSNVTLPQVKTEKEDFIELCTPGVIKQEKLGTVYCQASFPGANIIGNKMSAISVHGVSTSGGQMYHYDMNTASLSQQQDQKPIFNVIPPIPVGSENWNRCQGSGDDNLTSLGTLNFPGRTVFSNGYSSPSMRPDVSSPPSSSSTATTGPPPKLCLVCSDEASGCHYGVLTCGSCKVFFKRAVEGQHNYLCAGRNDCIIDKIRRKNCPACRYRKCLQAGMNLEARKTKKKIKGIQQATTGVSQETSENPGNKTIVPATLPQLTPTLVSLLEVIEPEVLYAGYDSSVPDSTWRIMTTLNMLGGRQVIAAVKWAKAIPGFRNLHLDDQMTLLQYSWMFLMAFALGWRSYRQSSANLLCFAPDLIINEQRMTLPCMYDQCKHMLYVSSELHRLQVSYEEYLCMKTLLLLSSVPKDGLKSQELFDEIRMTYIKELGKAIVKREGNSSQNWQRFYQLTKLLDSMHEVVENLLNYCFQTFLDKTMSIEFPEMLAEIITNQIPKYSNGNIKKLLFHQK

[7] = target: Glucocorticoid receptor (Homo sapiens) (UniProt P04150); test: GR-EFC Redistribution (AID 451; calls by dose curve; also: potency is read from the fitted curve at half-maximal effect); conditions: CHO-K1 GR-EFC translocation, beta-gal luminescence, 2 h
Summary of the method: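 CHO-K1 cells expressing nuclear EA and GR-ED fragments of b-gal; compounds titrated up to 46 uM final, 2 h at 37 C. GR nuclear translocation read as complemented b-gal luminescence after 1 h RT detection.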

[8] = target: Mitogen-activated protein kinase 10 (Mus musculus) (UniProt Q61831); test: JNK3 AlphaScreen Assay (AID 530; active = well fitted curve in either direction with a large enough effect, not every such curve was filed as active;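 also: kinase came from lysate of stimulated human HepG2 cells; signal reports phosphorylation of biotinylated GST-cJun 1-79 at Ser73 with 10 µM ATP; % is scaled to controls: 0 for no effect and ±100 for the full control effect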); conditions: JNK3 lysate, c-Jun phosphorylation; series mostly up to 57.1 µM
Summary of the method: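 Activity was read by AlphaScreen after JNK3-containing HepG2 lysate (cytokine pre-activated) phosphorylated biotinylated GST-cJun with 10 uM ATP at room temperature. Phospho-Ser73 cJun antibody with Protein-A acceptor beads provided detection.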

[9] = target: Dual specificity protein kinase CLK4 (Homo sapiens) (UniProt Q9HAZ1); test: qHTS Assay for Inhibitors of CDC-like Kinase 4 (Kinase-Glo Assay) (AID 1770); conditions: recombinant Clk4, Kinase-Glo ATP depletion luminescence; series mostly up to 66.7 µM; also: nearly all actives have a fitted effect of over 65% in size; also: potency is read from the fitted curve at half-maximal effect
Chain of Dual specificity protein kinase CLK4 (Homo sapiens) (Q9HAZ1 whole entry, looked up): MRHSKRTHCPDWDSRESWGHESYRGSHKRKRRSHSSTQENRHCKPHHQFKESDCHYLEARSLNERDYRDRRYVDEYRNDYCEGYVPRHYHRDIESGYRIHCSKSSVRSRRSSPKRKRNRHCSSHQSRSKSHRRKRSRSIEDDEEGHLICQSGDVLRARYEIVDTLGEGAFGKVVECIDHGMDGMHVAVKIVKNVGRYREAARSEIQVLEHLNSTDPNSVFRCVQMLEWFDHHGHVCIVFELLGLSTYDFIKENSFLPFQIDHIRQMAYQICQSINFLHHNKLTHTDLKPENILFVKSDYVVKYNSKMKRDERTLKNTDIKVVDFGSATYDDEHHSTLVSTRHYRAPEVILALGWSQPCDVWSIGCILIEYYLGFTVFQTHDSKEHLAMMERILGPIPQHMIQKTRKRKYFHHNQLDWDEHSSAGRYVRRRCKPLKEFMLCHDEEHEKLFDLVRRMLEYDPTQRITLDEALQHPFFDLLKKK
Summary of the method: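 Luminescent ATP-depletion read-out (Kinase-Glo) after 4.5 h room-temperature reaction of Clk4 (25 nM final) with RS peptide (100 uM) and ATP (1 uM), pH 7.5 Tris buffer with MgCl2 and DTT.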

[10] = target: Dual specificity protein kinase CLK4 (Homo sapiens) (UniProt Q9HAZ1); test: qHTS Assay for Inhibitors of CDC-like Kinase 4 (ADP-Glo Assay) (AID 1771); conditions: recombinant CLK4, ADP-Glo luminescence; series mostly up to 80 µM; also: nearly all actives have a fitted effect of over 70% in size; also: potency is read from the fitted curve at half-maximal effect
Summary of the method: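 Compounds are pin-transferred onto substrate mix (100 uM RS peptide, 1 uM ATP), then 25 nM Clk4 is added. After 1 hr at room temperature, ADP-Glo reagent runs 45 min, detection reagent 30 min, then luminescence is read.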

[11] = target: Dual specificity protein kinase CLK4 (Homo sapiens) (UniProt Q9HAZ1); test: qHTS Assay for Inhibitors of CDC-like Kinase 4 (ADP-FP Assay) (AID 1795); conditions: Transcreener ADP fluorescence polarization; series mostly up to 50 µM; also: nearly all actives have a fitted effect of over 60% in size; also: potency is read from the fitted curve at half-maximal effect
Summary of the method: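 Kinase activity was measured as ADP production using Transcreener orange tracer (4 nM) and ADP antibody (1 ug/mL) fluorescence polarization, with ADP calculated from a calibration curve. The 1 h reaction contained 6.25 nM Clk4, 1 uM ATP and 100 uM RS peptide at pH 7.5 with Mg2+.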

[12] = target: Ubiquitin carboxyl-terminal hydrolase 1 (Homo sapiens) (UniProt O94782); test: Inhibitors of USP1/UAF1: Pilot qHTS (AID 504865); conditions: purified USP1/UAF1, Ub-rhodamine cleavage fluorescence; series mostly up to 54.9 µM;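 also: rhodamine fluorescence freed from ubiquitin-rhodamine substrate followed over time; top concentration of the series differs between compounds; % is scaled to controls: 0 for no effect and ±100 for the full control effect; nearly all actives have a fitted effect of over 35% in size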
Chain of Ubiquitin carboxyl-terminal hydrolase 1 (Homo sapiens) (O94782 whole entry, looked up): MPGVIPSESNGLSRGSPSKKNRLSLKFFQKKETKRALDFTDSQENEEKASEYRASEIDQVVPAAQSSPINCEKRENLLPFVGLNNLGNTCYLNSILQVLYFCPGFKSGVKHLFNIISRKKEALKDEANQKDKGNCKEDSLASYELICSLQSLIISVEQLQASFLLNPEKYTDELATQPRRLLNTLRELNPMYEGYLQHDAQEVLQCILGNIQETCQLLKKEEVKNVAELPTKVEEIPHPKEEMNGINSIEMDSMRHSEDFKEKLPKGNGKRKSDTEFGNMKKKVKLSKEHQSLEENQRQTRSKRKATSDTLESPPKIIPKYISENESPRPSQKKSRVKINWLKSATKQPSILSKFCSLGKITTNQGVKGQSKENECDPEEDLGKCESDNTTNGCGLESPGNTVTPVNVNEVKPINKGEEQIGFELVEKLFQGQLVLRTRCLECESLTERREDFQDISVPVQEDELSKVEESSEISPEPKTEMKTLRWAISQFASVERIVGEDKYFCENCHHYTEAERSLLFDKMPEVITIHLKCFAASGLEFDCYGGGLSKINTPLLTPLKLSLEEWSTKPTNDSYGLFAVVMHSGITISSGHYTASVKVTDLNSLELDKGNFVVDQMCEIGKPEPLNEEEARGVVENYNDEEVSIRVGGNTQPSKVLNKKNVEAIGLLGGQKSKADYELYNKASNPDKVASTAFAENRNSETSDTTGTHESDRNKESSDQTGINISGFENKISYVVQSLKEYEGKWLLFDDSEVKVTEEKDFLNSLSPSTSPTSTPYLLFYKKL
Summary of the method: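 Deubiquitinase activity followed as kinetic rhodamine fluorescence release from 150 nM Ub-Rho. 1 nM USP1/UAF1 with compound, after 15 min room-temperature preincubation, in HEPES pH 7.8 buffer containing TCEP, EDTA, BSA and Tween-20.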

[13] = Primary qHTS for small molecule stabilizers of the endoplasmic reticulum resident proteome: Secreted ER Calcium Modulated Protein (SERCaMP) assay (AID 1508630); conditions: SH-SY5Y GLuc-SERCaMP (Gaussia luciferase released on ER calcium loss) secretion, thapsigargin, luminescence; series mostly up to 38.4 µM; also: % is scaled to controls: 0 for no effect and ±100 for the full control effect
Summary of the method: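 The SH-SY5Y reporter protocol was run at 3 concentrations up to 38.3 uM (primary) or 11 concentrations (follow-up): 16 h compound, 100 nM thapsigargin for 4 h, then extracellular luciferase luminescence.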

[14] = target: 3',5'-cyclic-AMP phosphodiesterase 4B (Homo sapiens) (UniProt Q07343); test: qHTS Assay for Inhibitors of PDE-IV (AID 607; active = well fitted activation curve with a large enough effect in the main read-out, with a control signal flat, not every such curve was filed as active; also: % of control where 0% means no effect); conditions: HEK293 ACTOne CNG channel cells, membrane potential fluorescence; series mostly up to 22.9 µM
Chain of 3',5'-cyclic-AMP phosphodiesterase 4B (Homo sapiens) (Q07343 whole entry, looked up): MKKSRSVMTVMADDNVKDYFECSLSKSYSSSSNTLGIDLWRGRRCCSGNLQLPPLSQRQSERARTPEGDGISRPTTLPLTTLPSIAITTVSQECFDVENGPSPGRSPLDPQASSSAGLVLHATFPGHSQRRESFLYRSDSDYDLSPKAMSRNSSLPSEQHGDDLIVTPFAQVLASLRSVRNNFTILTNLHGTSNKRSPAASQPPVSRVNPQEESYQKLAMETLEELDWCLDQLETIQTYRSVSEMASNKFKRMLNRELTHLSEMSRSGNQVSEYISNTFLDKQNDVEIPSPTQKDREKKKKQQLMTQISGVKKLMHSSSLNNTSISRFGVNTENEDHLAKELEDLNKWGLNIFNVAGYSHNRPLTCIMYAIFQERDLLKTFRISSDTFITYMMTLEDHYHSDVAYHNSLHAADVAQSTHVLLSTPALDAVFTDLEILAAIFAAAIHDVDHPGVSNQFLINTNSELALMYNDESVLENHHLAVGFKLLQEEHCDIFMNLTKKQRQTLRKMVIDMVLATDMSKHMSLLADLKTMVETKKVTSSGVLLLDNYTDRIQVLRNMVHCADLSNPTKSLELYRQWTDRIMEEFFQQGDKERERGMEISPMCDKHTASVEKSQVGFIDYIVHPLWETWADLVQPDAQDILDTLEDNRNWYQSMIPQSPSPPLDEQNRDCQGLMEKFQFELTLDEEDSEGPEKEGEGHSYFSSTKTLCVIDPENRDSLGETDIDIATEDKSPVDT
Summary of the method: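 The readout is membrane depolarisation from a cAMP-sensing CNG channel, detected with a potential dye at ex 535/em 590. Cells were HEK293-derived (endogenous PDE-IV) at 1000 cells/well, titrated up to 22.9 uM final.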

[15] = target: Cytochrome P450 3A4 (Homo sapiens) (UniProt P08684); test: qHTS Assay for Activators of Cytochrome P450 3A4 (AID 885); conditions: recombinant CYP3A4, Luciferin-PPXE luminescence, 60 min; series mostly up to 57.1 µM; also: nearly all actives have a fitted effect of over 65% in size
Chain of Cytochrome P450 3A4 (Homo sapiens) (P08684 whole entry, looked up): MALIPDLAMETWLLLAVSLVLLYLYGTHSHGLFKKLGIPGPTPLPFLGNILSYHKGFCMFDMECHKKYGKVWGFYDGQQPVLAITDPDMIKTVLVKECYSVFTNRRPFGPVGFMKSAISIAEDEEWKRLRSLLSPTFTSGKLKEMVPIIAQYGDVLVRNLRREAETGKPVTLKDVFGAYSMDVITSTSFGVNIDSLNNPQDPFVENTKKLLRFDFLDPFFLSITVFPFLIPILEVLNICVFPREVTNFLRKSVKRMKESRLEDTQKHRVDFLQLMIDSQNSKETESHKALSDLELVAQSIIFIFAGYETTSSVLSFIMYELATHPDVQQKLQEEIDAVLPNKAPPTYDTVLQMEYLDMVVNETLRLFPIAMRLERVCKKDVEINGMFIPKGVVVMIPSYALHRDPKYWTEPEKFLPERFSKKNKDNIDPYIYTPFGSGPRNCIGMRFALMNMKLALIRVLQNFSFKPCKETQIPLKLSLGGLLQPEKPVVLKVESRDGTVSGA
Summary of the method: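 Activators are scored by enhanced luminescence from CYP3A4 conversion of luciferin-PPXE (25uM, equal to KM) to luciferin, after 60 min at RT with an NADPH-regenerating system.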

COc1ncc2ncc(=O)n(C3CC3)c2n1
inactive: Potency [1] > 11.4 µM | activity change, negative = inhibition [2] -1.23% | activity change, negative = inhibition [4] -8.58% | activity, negative = inhibition [5] 6.59% | Potency [6] > 9.22 µM | Potency [7] > 46 µM | Potency [8] | Potency [9] | Potency [10] | Potency [11] | Potency [12] | outcome [13]
active: Potency [3] 10 µM

NC(=O)c1ccccc1-c1nc(-n2ccnc2)c2ccccc2n1
active: Potency [3] 2.51 µM
inactive: Potency [1] > 11.4 µM | activity change, negative = inhibition [2] 11.1% | activity change, negative = inhibition [4] -3.23% | activity, negative = inhibition [5] -1.41% | Potency [6] > 46 µM | Potency [7] > 46 µM | Potency [8] | Potency [14] | Potency [15] | Potency [9] | Potency [10] | Potency [11] | Potency [12] | outcome [13]

O=c1c(-c2ccc(F)cc2)nc2cncnc2n1-c1ccccc1
active: Potency [3] 7.94 µM
inactive: Potency [1] > 11.4 µM | activity change, negative = inhibition [2] -2.6% | activity change, negative = inhibition [4] 11.8% | activity, negative = inhibition [5] -3.31% | Potency [6] > 9.22 µM | Potency [7] > 46 µM | Potency [8] | Potency [9] | Potency [10] | Potency [11] | Potency [12] | outcome [13]

Cc1cccc(CNc2ncncc2-c2ccc(C(=O)N(C)C)cc2)c1
inactive: Potency [1] > 11.4 µM | activity change, negative = inhibition [2] -19% | activity change, negative = inhibition [4] 11.4% | activity, negative = inhibition [5] 1.97% | Potency [6] > 46 µM | Potency [7] > 46 µM | Potency [8] | Potency [14] | Potency [15] | Potency [9] | Potency [10] | Potency [11] | Potency [12] | outcome [13]
active: Potency [3] 15.8 µM

c1cc(NC2CC2)nc(-c2ccoc2)n1
inactive: Potency [1] > 11.4 µM | activity change, negative = inhibition [2] -10.4% | activity change, negative = inhibition [4] -10.6% | activity, negative = inhibition [5] 14.4% | Potency [6] > 46 µM | Potency [7] > 46 µM | Potency [8] | Potency [14] | Potency [15] | Potency [9] | Potency [10] | Potency [11] | Potency [12] | outcome [13]
active: Potency [3] 0.251 µM

N#Cc1cccc(-c2nccc(-n3ccnc3)n2)c1
inactive: Potency [1] > 11.4 µM | activity change, negative = inhibition [2] 10.7% | activity change, negative = inhibition [4] 10.9% | activity, negative = inhibition [5] 4.18% | Potency [6] > 46 µM | Potency [7] > 46 µM | Potency [8] | Potency [14] | Potency [15] | Potency [12] | outcome [13]
active: Potency [3] 0.2 µM | Potency [9] 8.91 µM | Potency [10] 10 µM | Potency [11] 12.6 µM

Cc1nc2cnc(Oc3cccc(Cl)c3)nc2n(C2CC2)c1=O
inactive: Potency [1] > 11.4 µM | activity change, negative = inhibition [2] -22.3% | activity change, negative = inhibition [4] -5.3% | activity, negative = inhibition [5] -13.7% | Potency [6] > 9.22 µM | Potency [7] > 46 µM | Potency [8] | Potency [14] | Potency [9] | Potency [10] | Potency [11] | outcome [13]
active: Potency [3] 6.31 µM

COc1ccc(Oc2ncc3ncc(=O)n(C4CC4)c3n2)cc1
inactive: Potency [1] > 11.4 µM | activity change, negative = inhibition [2] -1.59% | activity change, negative = inhibition [4] 5.04% | activity, negative = inhibition [5] -19.9% | Potency [6] > 9.22 µM | Potency [7] > 46 µM | Potency [8] | Potency [14] | Potency [15] | Potency [9] | Potency [10] | Potency [11] | Potency [12] | outcome [13]
active: Potency [3] 5.01 µM
